Mito fusion yeast – qHTS Assay for Small Molecule Inhibitors of Mitochondrial Division or Activators of Mitochondrial Fusion. S. cerevisiae fusion-defective mutant growth rescue, CellTiterGlo 48 h. Potency, µM (top dose mostly 46.1 µM), usual class: activators. actives 0.23% (n = 320,000). AID 485298, 2010; active = well fitted activation curve with a large enough effect; inconclusive = small, poorly fitted or top-dose-only effect; inactive = no such curve, though single readings can be large or run the other way; also: nearly all actives have a fitted effect of over 45% in size
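S. cerevisiae fusion-defective temperature-sensitive mutants (e.g. fzo1-1, mgm1-5) grown 48 h at 37C in YPEG (ethanol/glycerol non-fermentable) medium with 23 nl compound per well; growth rescue read as CellTiterGlo luminescence.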
uPA generation – qHTS for Inhibitors of Cell Surface uPA Generation; Potency, µM (top dose mostly 38.3 µM), usual class: inhibitors; actives 0.31% (n = 330,000); cell surface uPA generation assay, qHTS; active = well fitted inhibition curve with a large enough effect; inconclusive = small, poorly fitted or top-dose-only effect; inactive = no such curve, though single readings can be large or run the other way; tested in mouse RAW 264.7 cells; also: nearly all actives have a fitted effect of over 55% in size
CtBP-E1A inh – qHTS Assay for Inhibitors of the CtBP/E1A Interaction; actives 0.49% (n = 340,000); activity change, % (concentration not given with the values); CtBP / adenovirus E1A interaction (AlphaScreen); AlphaScreen GST-E1A/His-CtBP binding, 1536-well; stronger effect = lower value; AID 651724, 2012
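AlphaScreen with 125 nM GST-E1A and 125 nM His-CtBP (5X stocks) in Tris pH 8.0, 300 mM NaCl, BSA, Tween 20, TCEP. Compounds preincubated 2 h at 37 deg C, then glutathione donor/nickel acceptor beads added for 1 h at 37 deg C in dark.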
MBNL1-CUG inh – qHTS Assay for Inhibitors of MBNL1-poly(CUG) RNA binding; TR-FRET MBNL1-His/biotin-(CUG)12 binding, 665/545 ratio; Potency, µM (doses to about 57.5 µM), most hits filed as inhibitors; actives 0.036% (n = 280,000); active = well fitted inhibition curve with a large enough effect in the signal ratio, with a control signal flat, not every such curve was filed as active; inconclusive = small, poorly fitted or top-dose-only effect, or effect the other way, or a change in a side signal; inactive = no such curve, though single readings can be large or run the other way; the % refers to the signal ratio
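Inhibition of protein-RNA binding appears as loss of TR-FRET between terbium anti-His antibody on MBNL1-His and streptavidin-XL665 on biotin-(CUG)12. Activity is normalized to buffer-only and uninhibited-complex controls.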
Six1-Eya2 inh – qHTS Assay for Inhibitors of the Six1/Eya2 Interaction; Homeobox protein SIX1 (Homo sapiens) + Protein phosphatase EYA2 (Homo sapiens), …; AlphaScreen GST-Six1/His-Eya2 binding, biochemical; stronger effect = lower value; activity change, % (test concentration not listed); actives 0.56% (n = 360,000); AID 651725, 2012
Target sequence (O00167 whole entry, looked up): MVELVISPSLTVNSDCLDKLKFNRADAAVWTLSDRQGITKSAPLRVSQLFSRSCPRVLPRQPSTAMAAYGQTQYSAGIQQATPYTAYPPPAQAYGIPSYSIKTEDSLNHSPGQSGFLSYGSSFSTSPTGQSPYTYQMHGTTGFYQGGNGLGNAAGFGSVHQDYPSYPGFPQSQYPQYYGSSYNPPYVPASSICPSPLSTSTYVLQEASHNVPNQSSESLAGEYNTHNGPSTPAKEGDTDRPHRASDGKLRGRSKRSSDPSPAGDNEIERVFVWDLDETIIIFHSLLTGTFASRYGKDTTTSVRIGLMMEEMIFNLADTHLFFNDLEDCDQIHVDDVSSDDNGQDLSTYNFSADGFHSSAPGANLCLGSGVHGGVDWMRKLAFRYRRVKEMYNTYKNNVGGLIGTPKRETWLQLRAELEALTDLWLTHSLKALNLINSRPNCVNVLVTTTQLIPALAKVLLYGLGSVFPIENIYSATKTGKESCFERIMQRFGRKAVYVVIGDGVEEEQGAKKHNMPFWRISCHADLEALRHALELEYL
Target sequence (Q15475 whole entry, looked up): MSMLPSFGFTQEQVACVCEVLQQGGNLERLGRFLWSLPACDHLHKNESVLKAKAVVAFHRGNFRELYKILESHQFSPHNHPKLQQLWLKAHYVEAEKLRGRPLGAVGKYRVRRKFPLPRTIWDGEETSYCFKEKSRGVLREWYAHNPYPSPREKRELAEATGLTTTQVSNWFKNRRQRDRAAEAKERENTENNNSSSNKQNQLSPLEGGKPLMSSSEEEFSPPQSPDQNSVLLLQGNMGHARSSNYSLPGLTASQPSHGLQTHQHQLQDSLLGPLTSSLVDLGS
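Homogeneous AlphaScreen proximity assay pairing GST-Six1 with His-tagged Eya2 (added as 5X mix: 250 nM and 500 nM) in 50 mM Tris pH 8.0, 300 mM NaCl, 1 mM TCEP. Glutathione donor and nickel acceptor beads; 1 h, 37 °C, dark.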
Hits are given with their value; n = inactive; u = inconclusive; x = no result shown; ! = not confirmed by another sample; [ ] = dose if it differs, or a comment. Hits are enriched below; roughly 1.1% of the tested compounds scored in any of these assays. Rule as the data show it, unless noted: active = activity change below about -65%; inconclusive = mostly about -30% to -63%; inactive = weaker than that.

SMILES | Mito fusion yeast | uPA generation | CtBP-E1A inh | MBNL1-CUG inh | Six1-Eya2 inh
Cc1ccccc1-c1cnc(C(O)c2ccc(F)cc2C)[nH]1 (stereo not given) | x | x | n | x | n
COc1ccc2c3n(nc2c1)CCN=C3c1cc(Cl)c(N)c(Cl)c1 | n | u | x | x | n
Cc1oncc1C(=O)Nc1ccc(C(F)(F)F)cc1 | 21µM! | u | n | n | n
Cn1cccc1-c1cc(C(=O)N/N=C/c2ccccc2Cl)[nH]n1 | n | n | n | n | n
Cc1oncc1C(=O)Nc1ccc2ccccc2c1 | n | u | n | n | n
O=C(c1ccc2ccccc2c1)C1CCCN(C(=O)c2noc3c2CCCC3)C1 (stereo not given) | 10µM | n | n | n | n
C=C1C[C@@]23CC[C@H]4[C@@](C)(CCC[C@@]4(C)C(=O)OC4OC(CO)C(O)C(O)C4O)[C@@H]2CC[C@]1(OC1OC(CO)C(O)C(O)C1OC1OC(CO)C(O)C(O)C1O)C3 (stereo not given in full) | n | x | x | x | x
COc1ccccc1/C=C/C=N/n1c(-c2cc(C)[nH]n2)n[nH]c1=S | n | n | n | n | n
Cn1cccc1-c1cc(C(=O)N/N=C/c2cc(Br)ccc2O)[nH]n1 | n | n | -87 | n | -83
O=C(Oc1cccc(C(=S)N2CCOCC2)c1)c1ccc([N+](=O)[O-])cc1[N+](=O)[O-] | n | x | n | u | -69
Cc1cccc(OCC(=O)NCC(=O)N/N=C/c2ccccc2)c1 | n | n | n | n | n
CC(C)CCn1c(NCCc2ccccc2)nc2c1c(=O)n(C)c(=O)n2C | 18µM | n | n | n | n
COc1ccccc1CNS(=O)(=O)c1ccc(-c2cnc(C3CC3)o2)cc1 | n | 0.282µM | x | n | n
Cc1cccc(C(=O)Oc2c(Br)cc(Br)cc2/C=N/NC(=O)c2ccncc2)c1 | n | x | n | n | n
O=C(Nc1nnc(SCc2ccc(F)cc2)s1)c1ccccn1 | n | n | -95 | n | -90
O=C1c2ccc3c4c(ccc(c24)C(=O)N1CCCCO)C(=O)N(CCCCO)C3=O | n | 2.5µM | n | u | n
CC(=O)Nc1cccc(-c2nc3ccccc3n2C(C)C(=O)NC(C)(C)C)c1 (stereo not given) | x | x | n | x | n
Fc1ccc(NC(=S)NN=Cc2ccccc2Cl)cc1 | x | n | n | x | n
COc1ccc(C2=Nn3c(nnc3-c3ccc(OC)cc3)SC2)cc1 | u | n | n | n | n
COc1ccc(NC(=O)c2cc(-c3cc(C)cc(F)c3)n[nH]2)cc1OC | x | x | n | x | n
Nc1c(Cl)ncnc1N/N=C/c1ccnc2ccccc12 | n | n | n | u | n
COc1ccccc1CCNC(=O)C1CC(=O)N(c2ccccc2F)C1 (stereo not given) | x | x | n | x | n
CCOCCOC(=O)c1[nH]c2c(c1C)C(=O)CC(c1cccs1)C2 (stereo not given) | n | n | n | n | n
Cc1cccc(S(=O)(=O)NC(=O)C2(C)CCN2C(=O)c2c(C)noc2C)c1 (stereo not given) | x | x | n | x | n
O=C1C(NS(=O)(=O)c2cccs2)=C(N2CCOCC2)C(=O)c2ccccc21 | n | n | n | u | n
SMILES | Mito fusion yeast | uPA generation | CtBP-E1A inh | MBNL1-CUG inh | Six1-Eya2 inh
O=[N+]([O-])c1ccccc1C=NN1CCCCCC1 | x | n | u | x | -70
CC1(S(=O)(=O)O)CC(=O)c2ccccc2C1=O (stereo not given) | n | 7.9µM | n | n | n
CC(Oc1ccc(F)cc1Br)c1nc2ccccc2c(=O)[nH]1 (stereo not given) | n | n | n | n | n
O=C(NCc1ccccc1)C(C1CC1)n1c(Cc2cc(F)cc(F)c2)nc2ccccc21 (stereo not given) | x | x | n | x | n
c1cnc(N2CCN(c3nc4ccccc4n4cnnc34)CC2)nc1 | n | x | n | n | n
O=C(O)c1ccc2c(c1)C(=O)N([C@H](Cc1c[nH]c3ccccc13)C(=O)O)C2=O | n | x | x | x | x
C=CCn1c(SCC(=O)Nc2ccc3c(c2)OCO3)nnc1-c1ccccc1 | n | n | n | n | n
CC(C)C(=O)NC(c1ccccc1)c1cc([N+](=O)[O-])c2cccnc2c1O (stereo not given) | n | n | -91 | n | -90
Cc1ccc(S(=O)(=O)Nc2ccccc2C(=O)Nc2nc(-c3ccc(F)cc3)cs2)cc1 | n | 12.6µM | n | n | n
CCOCCOC(=O)c1[nH]c2c(c1C)C(=O)CC(c1ccccc1)C2 (stereo not given) | n | n | n | n | n
CS(=O)(=O)c1cc(C(=O)O)cc(NCc2ccccc2)c1Oc1ccccc1 | x | x | n | x | n
Cc1cccc2sc(NNC(=O)c3ccc(S(=O)(=O)N4CCc5ccccc5C4)cc3)nc12 | n | u | n | n | n
O=C(NNc1ccc(Cl)cc1)c1c(F)cccc1Cl | n | n | n | n | n
CS(=O)(=O)Nc1ccc(-c2ccc(/C=C3\SC(N)=NC3=O)o2)cc1 | n | n | -67.7 | u | u
Cc1ccc(NC(=S)c2nc3ccccc3[nH]2)c(C)c1 | n | n | u | n | -72.0
COc1ccccc1CNc1nc(NCCN2CCNC2=O)c2sccc2n1 | x | x | n | x | n
CC(=O)O[C@]1(C(C)=O)CC[C@H]2[C@@H]3C=C(Cl)C4=CC(=O)[C@@H]5C[C@@H]5[C@]4(C)[C@H]3CC[C@@]21C | 21µM | n | n | x | n
O=C(N/N=C/c1cccc2cccnc12)c1ccccc1O | n | 5µM | x | u | -92
Clc1ccc(C[n+]2csc3ccccc32)cc1 | 11µM | n | n | n[11.5 µM] | n
Cc1c(NC(=S)N/N=C/c2ccc(Br)cc2)c(=O)n(-c2ccccc2)n1C | n | n | n | n | n
COc1cc(F)ccc1-c1csc(C(NC(C)=O)c2ccc(F)c(F)c2)n1 (stereo not given) | x | x | n | x | n
CCN1/C(=C\C(=S)Nc2ccccc2)Sc2ccccc21 | n | n | n | n | u
O=C(Cc1ccc(Cl)cc1)Oc1cccc2cccnc12 | n | n | -83.4 | n | -90.7
COCCNC(=O)c1ccc(N2CC3CC(C2)c2cccc(=O)n2C3)c(NC(=O)c2ccccc2Br)c1 (stereo not given) | x | x | n | x | n
Cc1ccc(S(=O)(=O)/N=C2\C=C(Nc3cccc(C(=O)O)c3)C(=O)c3ccccc32)cc1 | n | n | u | u | u
SMILES | Mito fusion yeast | uPA generation | CtBP-E1A inh | MBNL1-CUG inh | Six1-Eya2 inh
Cn1c(=O)c2cc(S(=O)(=O)NCCC(=O)N3CC=C(c4ccccc4)CC3)ccc2n(C)c1=O | n | n | -86 | n | u
Cc1cc(N2CCN(c3ccc([N+](=O)[O-])c4cccnc34)CC2)c2ccccc2n1 | n | n | n | x | n
CCOC(=O)c1c(-c2ccc(C)cc2)csc1NC(=O)CCN1CCOCC1 | 13µM | n | n | n | n
Cc1ccc(S(=O)(=O)Nc2ccc(N=Nc3ccc(O)cc3)cc2)cc1 | 20µM | n | n | x | n
S=c1[nH]nc(-c2ccccn2)n1/N=C/c1c(Cl)cccc1Cl | n | n | n | x | -80
Cc1cc2c(cc1C)-c1nnnn1C(N1CCCCC1)C(=O)N2 (stereo not given) | x | x | n | x | n
CC(=O)Oc1cc(O)c2c(=O)c(OC(C)=O)c(-c3ccc(OC(C)=O)c(OC(C)=O)c3)oc2c1 | x | 10µM | n | x | u
O=C(C[n+]1ccccc1)N/N=C/c1cc(Br)cc(Br)c1O | n | n | n | n | -89.1

Screening results as filed in PubChem BioAssay.
